HT1080 IDH1KD tx – qHTS for induction of synthetic lethality in tumor cells producing 2HG: qHTS for the HT-1080-IDH1KD cell line. HT-1080 IDH1 knockdown viability, ATP luminescence, 48 h. Potency, µM (titrated, usually from 46.1 µM), actives largely listed as cytotoxic. hit rate 2% among 360,000
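Cytotoxicity counter-line: IDH1KD HT-1080, 48 h, CellTiter-Glo. Curves classed by r2, magnitude and activity.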
uPA generation – qHTS for Inhibitors of Cell Surface uPA Generation | cell surface uPA generation assay, qHTS | Potency, µM (highest dose often 38.3 µM), hits mostly inhibitors | hit rate 0.31% among 330,000 | AID 540303, 2011; active means well fitted inhibition curve with a large enough effect; inconclusive means small, poorly fitted or top-dose-only effect; inactive means no such curve, though single readings can be large or run the other way; tested in mouse RAW 264.7 cells; further: nearly all actives have a fitted effect of over 55% in size
DT40 TDP1 no CPT – qHTS for Inhibitors of human tyrosyl-DNA phosphodiesterase 1 (TDP1): qHTS in cells in absence of CPT. DT40 Tdp1-/- hTDP1 cells, no CPT, ATP luminescence, 48 h. Potency, µM (highest dose often 46.2 µM), usual class: inhibitors. hit rate 15% among 420,000; further: nearly all actives have a fitted effect of over 55% in size
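A cellular qHTS used chicken DT40 cells lacking endogenous Tdp1 but carrying stably transfected human TDP1. Compounds were applied without camptothecin, and cell growth kinetics were judged by ATP-dependent luminescence after ≥48 hr.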
DT40 TDP1 CPT – qHTS for Inhibitors of human tyrosyl-DNA phosphodiesterase 1 (TDP1): qHTS in cells in presence of CPT | chicken DT40 Tdp1-/-;hTDP1 cells + 20 nM CPT, ATP luminescence, 48 h | Potency, µM (titrated, usually from 46.2 µM), hits mostly inhibitors | hit rate 12% among 420,000; further: nearly all actives have a fitted effect of over 55% in size
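Cell growth measured by CellTiter-Glo luminescence after a minimum 48 h, 37 C compound exposure with 20 nM CPT in Tdp1-knockout DT40 cells stably expressing hTDP1, seeded 400/well; qHTS titration format.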
IL-1B inflam inh – qHTS for Inhibitors of Inflammasome Signaling: IL-1-beta AlphaLISA Primary Screen; THP-1 LPS/ATP IL-1B secretion, AlphaLISA, 16 h; active compounds read low; activity change, % at 57.5 µM; hit rate 4.7% among 360,000; AID 743279, 2014; in the data active means activity change below about -50%; inconclusive means mostly about -30% to -49%
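Secreted IL-1B measured by AlphaLISA bead assay after 16 h compound exposure of THP-1 cells; compounds (final up to 57.5 uM) added 1 h before LPS (250 ng/mL) and ATP (1.25 mM) stimulation; lower signal means less secretion.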
HT1080-NT tox – qHTS for induction of synthetic lethality in tumor cells producing 2HG: qHTS for the HT-1080-NT fibrosarcoma cell line; HT-1080-NT fibrosarcoma viability, CellTiter-Glo ATP luminescence, 48 h; Potency, µM (top dose mostly 46.1 µM), hits mostly cytotoxic; hit rate 1.6% among 360,000;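 further: NT is the 2HG producing partner of a matched IDH1 knockdown line; nearly all actives have a fitted effect of over 55% in size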
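Luminescent CellTiter-Glo readout after 48 hours of compound exposure at 37 degrees C defined viability of HT-1080-NT cells. Activity was normalized to DMSO wells and cell-free media wells; concentration-response curves were fitted and assigned curve classes.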
Numbers stand for hits; - = inactive; ? = inconclusive; . = no result shown; ! = not confirmed by another sample; [ ] = another dose, or the depositor's remark. The list is not random: actives were taken first. Their share in the collection is about 19%. Unless noted, the call rests on the fitted dose curve; in most records, active means well fitted curve in the direction sought with a large enough effect; inconclusive means small, poorly fitted or top-dose-only effect, or another doubt; inactive means no such curve, though single readings can be large; an effect the other way counts as inactive or inconclusive.

SMILES	HT1080 IDH1KD tx	uPA generation	DT40 TDP1 no CPT	DT40 TDP1 CPT	IL-1B inflam inh	HT1080-NT tox
COc1ccc(NC(=O)c2cc(-c3cccnc3)nc3c(C)c(C)ccc23)c(OC)c1	-	.	?	?	-	-[9.24 µM]
COC(=O)c1c(NC(=O)/C=C/c2ccc(OC)c(OC)c2)sc2c1CCC2	.	.	9.2µM	?	.	.
Cc1cc(Oc2c(C(F)(F)F)oc3c(CN4CCC(C)CC4)c(O)ccc3c2=O)cc(C)c1Cl	.	.	-	-	.	.
CCOC(=O)C1=CN(Cc2ccco2)S(=O)(=O)NC1c1cccc(OC)c1 (stereo not drawn)	-	-	-	?	-	-
Cc1ccc(NC(=O)c2cnc(N3CCN(c4ccccn4)CC3)c3ccccc23)c(Br)c1	?	-	13µM	15µM	-	-
CCCC(C(=O)Nc1cccc(S(=O)(=O)N2CCCC2)c1)c1ccccc1 (stereo not drawn)	-	-	21µM	23µM	-	?
O=S(=O)(c1ccc(Br)cc1)N1CCN(c2ccc3nnc(-c4ccccc4)n3n2)CC1	-	-	21µM	18µM	-	-
O=[N+]([O-])c1ccc(Oc2ccc(OCc3ccccc3)cc2)nc1	-	-	-	-	-80	-
Cc1nc2c(C)cccn2c(=O)c1NC(=O)c1ccc2c(c1)OCO2	-	-	-	-	-	-
Cc1cccc(CNC(=O)C2CCC(=O)N(CCc3cccc(F)c3)C2)n1 (stereo not drawn)	-	-	-	-	-	-
CC(C)(C)c1cc(C(=O)CCN2CCOCC2)cc(C(C)(C)C)c1O	?	-	7.3µM	4.6µM	-101	?
Cc1cc(C)c2c(N)c(C(=O)Nc3ccc(C)c(C)c3)sc2n1	-	-	?	-	-	-
Cc1cc(C(=O)CCl)c(C)n1CCc1ccc(Cl)cc1	8.2µM	-	3.66µM	-	-96.2	14.6µM
CCOc1cc(C2CC(=O)Nc3c2c(=O)nc(SCc2cccc(Cl)c2)n3C)ccc1O (stereo not drawn)	.	.	8.2µM	?	.	.
COc1ccc(-c2cc(C(=O)Nc3nc4c(C)cccc4s3)c3ccccc3n2)cc1OC	?	-	20.6µM	16.4µM	-	-
CCC1(c2ccc(OC)cc2)NC(=O)N(CC(=O)c2ccc3c(c2)OCCO3)C1=O (stereo not drawn)	-	-	?	-	-	-
COc1ccc(C(CNC(=O)c2cccc(S(=O)(=O)Nc3ccccc3OC)c2)N2CCCC2)cc1 (stereo not drawn)	-	-	?	?	?	-
O=C(Nc1ccc(F)c(Cl)c1)C1Cc2c(-c3ccc4c(c3)OCO4)ccnc2O1 (stereo not drawn)	25.9µM	.	?	?	?	16.4µM
O=C(/C=C/c1ccco1)NC(=S)Nc1cc(-c2nc3ccccc3s2)ccc1Cl	?	-	23µM	12µM	-	?
COC(=O)c1cc2oc3ccccc3c2n1Cc1nc(-c2ccc(Cl)cc2)oc1C	.	.	-	-	.	.
COc1cc2nc(N3CCCC(O)C3)c(CNCc3ccccc3C(F)(F)F)cc2c(OC)c1OC (stereo not drawn)	.	.	?	-[9.04 µM]	.	.
C(=Nc1ccc(/C=C/c2ccnc3ccccc23)cc1)c1ccco1	.	.	13µM	16µM	.	.
Cc1cccc(NC(=O)C2CCCN(c3cnccn3)C2)c1 (stereo not drawn)	-	-	-	-	-	-
COc1ccc(Cl)cc1C(=O)NC(=S)Nc1nc(C)cc(C)n1	-	-	-	-	-	-
COc1ccc(C(=O)N2CCN(S(=O)(=O)c3ccc(Br)cc3)CC2)cc1	-	-	?	18.4µM	-	-
SMILES	HT1080 IDH1KD tx	uPA generation	DT40 TDP1 no CPT	DT40 TDP1 CPT	IL-1B inflam inh	HT1080-NT tox
CCCCCCCCC(=O)c1c(OC)oc(C=O)cc1=O	-	.	?	-	?	-
COc1ccc(CNC(=O)C2CCCN(C(=O)Nc3ccc(OC)cc3)C2)cc1 (stereo not drawn)	-	-	-	-	-	-
Cc1ccc(S(=O)(=O)c2ccc(Oc3cccc(C)c3)cc2)cc1	-	-	20.6µM	?	-	-
CC(O)/C=C/c1ccc2ccccc2n1 (stereo not drawn)	11µM	.	?	13µM	-96	?
CNC(=O)C1Cc2c(-c3ccccc3Oc3ccccc3)ccnc2O1 (stereo not drawn)	-	.	-	?	-	-
CC1CCN(c2nc3c(S(=O)(=O)c4cccc(Cl)c4)nnn3c3ccsc23)CC1	.	.	23µM	?	.	.
CCc1ccc(CN(C)C(=O)c2cc(COc3ccc(OC)cc3Cl)on2)nc1	-	-	29µM	?	-	-
O=C(c1noc2c1CCCCC2)N1CCN(c2cccc(C(F)(F)F)c2)CC1	.	.	16µM	?	.	.
CCOC(=O)Cn1c2c(c(=N)c3c1CCC3)CCCC2	-	-	-	-	-	-
Nc1ncc(Br)cc1S(=O)(=O)Nc1cc(C(F)(F)F)cc(C(F)(F)F)c1	3.7µM	-	18µM	?	-	18µM
COc1ccc(CNc2ccnc(-c3ccccc3CN(C)C)n2)c(OC)c1	.	.	14.6µM	?	.	.
CCOC(=O)C1CCN(C(=O)c2sc3nc(-c4ccc(F)cc4)cn3c2C)CC1	-	-	?	-	-	-
COc1ccc(Nc2nc(N3CCOCC3)nc(N3CCOCC3)n2)cc1	-	-	?	-	-	-
c1csc(CNc2nc(NCC3CCCCC3)c3sccc3n2)c1	?	.	9.2µM	5.8µM	?	?
Cn1cc(SCC(=O)NCc2ccc(F)cc2)c2ccccc21	-	-	-	-	-	-
COc1ccc(C(=O)/C=C/c2ccc(N3CCCCC3)c([N+](=O)[O-])c2)c(OC)c1	?	-	20.6µM	?	?	-
COc1ccc(Cl)cc1N(CC(=O)NC(C)(C)C)S(=O)(=O)c1ccc(C)c([N+](=O)[O-])c1	-	-	21µM	16µM	-	-
O=C(CCN1C(=O)/C(=C\c2ccccc2Cl)SC1=S)N1CCN(c2ccccc2)CC1	-	-	10.3µM	16.4µM	-107.1	-
CC1=NN(CCc2ccccn2)C(=O)CC1	-	-	-	-	-	-
CCOc1ccc(CCNC(=O)c2ccc(CS(=O)Cc3ccc(Cl)cc3)o2)cc1OCC (stereo not drawn)	-	-	15µM	?	-	-
Cc1ccc(S(=O)(=O)N2CCOC23CCN(C(=O)C(=O)NCc2ccccc2)CC3)cc1	-	-	-	?	-	-
O=C(CCl)N1CCN(C(=O)C2COc3ccccc3O2)CC1 (stereo not drawn)	23.1µM	-	3.66µM	?	-94.9	?
Cn1c2c(c(=O)n(C)c1=O)C(C(F)(F)F)(C(F)(F)F)N=C(c1ccccc1Cl)N2	-	-	?	23.1µM	-	-

Assay outcomes as filed in PubChem.
